From PubChem
FLuc modulator: qHTS profiling assay for firefly luciferase inhibitor/activator using purifed enzyme and Km concentrations of substrates (counterscreen for miR-21 project). purified FLuc, Km substrates, luminescence inhibition. Potency, µM (highest dose often 57.5 µM), inactives show top-dose activity change, negative = inhibition, actives largely listed as inhibitors. 6.9% of 360,000 active. AID 588342, 2011;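 also: plate controls were vehicle for no effect and reference inhibitor for full effect; nearly all actives have a fitted effect of over 55% in size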
Target sequence (P08659 whole entry, looked up): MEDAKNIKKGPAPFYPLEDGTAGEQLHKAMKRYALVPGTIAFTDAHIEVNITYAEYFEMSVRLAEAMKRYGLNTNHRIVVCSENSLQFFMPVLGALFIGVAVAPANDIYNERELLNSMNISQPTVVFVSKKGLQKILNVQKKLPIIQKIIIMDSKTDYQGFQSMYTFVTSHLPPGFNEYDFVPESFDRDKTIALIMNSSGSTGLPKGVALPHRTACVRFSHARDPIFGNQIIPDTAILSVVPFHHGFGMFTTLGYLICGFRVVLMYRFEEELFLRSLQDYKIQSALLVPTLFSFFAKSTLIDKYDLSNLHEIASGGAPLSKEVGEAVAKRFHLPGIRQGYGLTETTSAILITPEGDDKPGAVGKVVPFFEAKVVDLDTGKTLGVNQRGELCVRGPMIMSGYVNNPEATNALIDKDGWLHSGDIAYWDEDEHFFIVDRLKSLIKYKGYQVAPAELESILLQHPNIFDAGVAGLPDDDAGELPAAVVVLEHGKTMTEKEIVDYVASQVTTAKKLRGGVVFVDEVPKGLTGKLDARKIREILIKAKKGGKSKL
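Biochemical qHTS of compounds, final roughly 60 µM downward over six points, against 10 nM purified firefly luciferase using Km concentrations of substrates (10 uM D-luciferin, 10 uM ATP) in Tris acetate pH 7.5 buffer; luminescence output.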
Rab9 promoter act: qHTS Assay for Rab9 Promoter Activators | Huh7 Rab9 promoter-luciferase reporter, luminescence, 24 h | Potency, µM (series often up to 9.22 µM), without a hit: top-dose activation, negative = inhibition, most hits filed as activators | 2.8% of 320,000 active; also: % of control where 0% means no effect; nearly all actives have a fitted effect of over 60% in size
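Luminescence read-out: Huh7 cells stably expressing Rab9-luciferase, treated 24 h with compound at 37 °C, then lysed with luciferase reagent for 10 min at ambient before reading.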
ELG1 genotoxic: qHTS screen for small molecules that induce genotoxicity in human embryonic kidney (HEK293T) cells expressing luciferase-tagged ELG1; AID 504466, 2011; 1.3% of 330,000 active; Potency, µM (doses to about 46 µM), without a hit: top-dose activity change, positive = activation, hits mostly activators; HEK293T ELG1-luciferase reporter, luminescence, 16 h; also: % of control where 0% means no effect; nearly all actives have a fitted effect of over 60% in size
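After overnight (16 hr) compound treatment at 37 °C, ELG1-luciferase HEK293T cells were lysed with ONE-Glo; luminescence quantified 30 min later at room temperature.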
NPC1 prom act: qHTS Assay for NPC1 Promoter Activators; Huh7 NPC1 promoter luciferase reporter, 24 h; Potency, µM (top dose mostly 9.22 µM), for the others: at the top dose activation, usual class: activators; 2.4% of 320,000 active; also: % of control where 0% means no effect; nearly all actives have a fitted effect of over 60% in size
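Stable NPC1-promoter luciferase Huh7 line; cpd (DMSO) 24 h, 37 °C, 5% CO2; Amplite luciferase reagent 10 min RT; luminescence readout. qHTS format.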
Luc counter: Counterscreen for Luciferase (Kinase-Glo TM) Inhibition. Luciferin 4-monooxygenase (Photuris pensylvanica), Q27757. Potency, µM (highest dose often 38.3 µM), inactives show at the top dose activity change, negative = inhibition, actives largely listed as inhibitors. Kinase-Glo luciferase, ATP luminescence, 8 min. 0.28% of 200,000 active; also: % is scaled to controls: 0 for no effect and ±100 for the full control effect; nearly all actives have a fitted effect of over 60% in size
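Luminescence was the read-out, taken after 8-minute incubation at ambient temperature. Luciferase turned over luciferin with 10 uM ATP in imidazole pH 7.2 buffer containing KCl, MgCl2, Tween 20 and BSA.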
SMN2 splice enh: qHTS Assay for Enhancers of SMN2 Splice Variant Expression | HEK293 SMN2-luciferase splicing reporter, luminescence, 30-36 h | Potency, µM (top dose mostly 46.1 µM), for the others: at the top dose activity change, positive = activation, most hits filed as activators | 2.8% of 210,000 active; also: % of control where 0% means no effect; nearly all actives have a fitted effect of over 55% in size
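HEK293 cells carry an SMN2 […]–luciferase reporter in which exon 7 inclusion puts luciferase in frame. Cells were plated 10-12 h before compound addition, then incubated 30-36 h at 37C. ONE-Glo luminescence was read; sodium butyrate at 4.5 mM final served as control.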
An asterisk follows results filed as active; ? = inconclusive; . = not tested or not shown; [ ] = dose if it differs, or a comment. A selection: hits, their analogues and other compounds. The true share with any hit is near 7.3%. Calls follow the shape of the dose curve; as a rule, active = well fitted curve in the direction sought with a large enough effect; inconclusive = small, poorly fitted or top-dose-only effect, or another doubt; inactive = no such curve, though single readings can be large; an effect the other way counts as inactive or inconclusive. Potency is read from the fitted curve at half-maximal effect.

SMILES	FLuc modulator	Rab9 promoter act	ELG1 genotoxic	NPC1 prom act	Luc counter	SMN2 splice enh
Cc1noc(C(=O)Nc2ccc(C#N)cc2)c1Cl	2%	14%	2%	15%	.	.
Cc1c(N=Cc2nc3ccccc3n2C)c(=O)n(-c2ccccc2)n1C	1.5µM*	5%	?	0%	11µM*	1%
CCOc1ccc2oc(C(=O)N(C)CC(=O)Nc3ccc(OCC)c(OCC)c3)c(C)c2c1	6%	2%	-1%	-7%	.	.
c1ccc2oc(-c3ccc4nc[nH]c4c3)nc2c1	3.4µM*	1.6µM*	21µM*	2.5µM*	-8%	13µM*
O=C(NCc1cccc(Cl)c1)c1ccc2c(Cl)c3c(nc2c1)CCCC3	-1%	.	.	.	.	4%
O=C(CSc1ncc2c(n1)-c1ccccc1N(Cc1ccc(F)cc1)S2(=O)=O)c1ccc(Cl)cc1	2%	.	.	.	.	.
CCOC(=O)c1c(C)oc2nc(C)nc(Nc3cc(C)ccc3OC)c12	0%	.	.	.	.	.
Clc1ccccc1C1Nc2cccc3cccc(c23)N1	?	11%	-8%	-4%	.	.
Cc1cc(NC2CCCC2)n2nc(C)c(-c3ccccc3)c2n1	19µM*	?	?	29%	.	.
C/C(=C\C(=S)Nc1ccccc1)Nc1ccccc1	3.8µM*	-4%	1%	1%	-2%	15%
O=C(O)CCC(=O)c1ccc(-c2ccccc2)cc1	8.5µM*	?	9%	25%	-6%	29%
Cc1cc2c(=O)oc(-c3ccc(Br)cc3)nc2s1	1.9µM*	21%	?	27%	.	.
CN1C2CCCC1CC(NC(=O)c1nn(C)c3ccccc13)C2 (configuration not stated)	.	4%[46.1 µM]	.	4%[46.1 µM]	.	.
CCOC(=O)c1cc(-c2cc(OC)c(OC)c(OC)c2)nc2c1c(=O)[nH]c(=O)n2Cc1ccccc1	2%	-11%	8.2µM*	-13%	1%	?
CCC(=O)CCC(=O)c1ccc2ccccc2c1	15µM*	?	?	?	0%	14µM*
Cc1ccc(N(CC(=O)N/N=C/c2cc(C)n(-c3ccccc3C)c2C)S(C)(=O)=O)cc1	17µM*	3%	-1%	-5%	-2%	1%
O=C(Cc1ccccc1)Nc1nnc(SCC(=O)NC2CCCC2)s1	-1%	-6%	9%	2%	0%	3%
CCOc1ccc2nc(NC(=O)c3cnc(C)cn3)sc2c1	6µM*	18%	0%	24%	-6%	-27%
CC(NC(=O)Cn1ccc2cc(S(=O)(=O)N3CCCCCC3)ccc21)c1ccccc1 (configuration not stated)	2%	.	.	.	.	.
COc1ccc(OCC(=O)c2c[nH]c3ccccc23)cc1	3.8µM*	?	18%	?	-2%	26%
Cc1ccc(-n2ncc3c(=O)n(CC(=O)OCc4ccccc4)cnc32)cc1	?	18%	8%	7%	-6%	-8%
O=c1c(N2CCCCC2)csc2ccc(F)cc12	6µM*	.	.	.	.	.
Cc1ccc(Nc2nc(N)nc(CCl)n2)c(C)c1	11µM*	-49%	-17%	-37%	.	.
CC(/C=C1\SC(=S)N(NC(=O)c2ccc(O)cc2)C1=O)=C\c1ccccc1	?	3%	-1%	7%	3%	?
Cc1nc2oc3ccc(Cl)cc3c(=O)c2cc1C(=O)O	24µM*	?	16%	?	.	.
COc1ccc(C(=O)OC2CC3CC[C@H](C2)N3C(C)=O)cc1OC (some centres not stated)	.	.	.	.	0%	1%
